In PubChem BioAssay AID463173 (ICCB-Longwood Screening Facility, Harvard Medical School, 2010):
The campaign covered roughly 52,000 compounds. About 1,700 (3.3%) were called active. What follows is part of a selection rich in actives, with near analogues and random picks from the rest. Unmarked numbers belong to inactive results. No stated cut-off is given here; in the data, active means survival mostly below about 52% (no sharp cut-off); inactive means mostly above about 56%.

Test system: Wild type
Assay: S. aureus survival, RN4220 and DeltatarO strains – OD600, teichoic acid synthesis inhibitors, primary screen (AID 463173)
Conditions: S. aureus RN4220 wild type/DeltatarO growth, OD600, 18 h, hits give low values, screened at 18.75 µg/mL (by protocol)

Structure (SMILES) | survival
COCCNC(=O)CCCN1C(=O)CCn2nc(-c3cccn3C)cc21 | 68%
CCOc1ccc(CCNC(=O)c2ccc3c(c2)N(Cc2ccccc2F)C(=O)c2ccccc2S3=O)cc1OCC (stereo not drawn) | 84%
CCCCN(C(=O)c1cccs1)c1nnc(-c2cc(OC)cc(OC)c2)s1 | 116%
CCCNC(=O)CSc1c2c(nc3ccc(Cl)cc13)CCCC2 | 72%
COC(=O)C1CCN(C(c2ccccc2Cl)c2sc3nc(-c4ccco4)nn3c2O)CC1 (stereo not drawn) | 80%
COc1cc(C)ccc1OCCSc1nc(-c2cccc(C)c2)nc2cc(=O)[nH]n12 | 88%
COc1ccc(-c2nc(SCC(=O)NC(C)CCc3ccccc3)n[nH]2)cc1 (stereo not drawn) | -1% (active)
COc1ccccc1CNc1ccc(-c2nc(-c3ccccn3)no2)cc1[N+](=O)[O-] | 77%
Cc1ccc(-c2nn(CC(=O)NC3CCCC3)c3c2cnc2ccc(F)cc23)cc1C | 74%
O=C(NCc1ccccc1Cl)c1ccc(NC(=O)N2CCSc3ccccc32)cc1 | 67%
O=C(Nc1c(C(=O)N2CCN(c3ccccc3)CC2)oc2ccccc12)c1ccc(Br)o1 | 81%
Cc1noc(-c2ccc(-c3noc(-c4ccc(F)cc4)n3)cc2)n1 | 64%
CN(C(=O)CCc1nc(-c2ccccc2F)no1)c1ccc(Cl)cc1 | 68%
CCOC(=O)C(Cc1c[nH]c2ccccc12)NC(=O)COc1ccc(CC)cc1 (stereo not drawn) | 32%
Cc1ccc(NC(=O)c2oc3ccc(S(=O)(=O)N4CCC5(CC4)OCCO5)cc3c2C)c(C)c1 | 143%
Clc1cccc(CNc2ncnc3c2nc2n3CCCC2)c1 | 92%
CC1(C)Cc2ccccc2-c2nnc(-c3ccccc3)n21 | 95%
COc1ccc(NC(=O)c2cc3c(-c4ccccc4F)nn(C)c3s2)c(OC)c1 | 38%
Cc1ccc(C2Nc3ccccc3-n3c(-c4ccccc4)c4c(=O)n(C)c(=O)n(C)c4c32)cc1 (stereo not drawn) | -8% (active)
Cc1oc(-c2cccc(Cl)c2)nc1CN1CCC(C(=O)NC(C)C)CC1 | 92%
COc1ccccc1NC(=O)CSc1ncc2c(n1)-c1cc(Cl)ccc1N(C)S2(=O)=O | 73%
COc1cc(-c2nc(-c3ccc4c(c3)[nH]c(=O)n4C)no2)cc(OC)c1OC | 83%

Structure (SMILES) | survival
COCCCNC(=O)c1c(C)nn(-c2ccc(F)cc2)c1-n1cccc1 | 77%
Cc1ccc2oc(=O)n(CCNC(=O)Nc3ccccc3C)c2c1 | 119%
CC1(c2ccc(Cl)cc2)CC(C)(C)N(C(=O)c2cccc(F)c2)c2ccccc21 (stereo not drawn) | 7% (active)
Cc1ccc([N+](=O)[O-])cc1NC(=O)CN(c1ccccc1)S(=O)(=O)N(C)C | 69%
Cc1csc2nc(-c3cccc(NC(=O)C(C)C)c3)cn12 | 80%
CCc1ccc(C(=O)CC2(O)C(=O)N(CCc3ccccc3)c3ccc(Cl)cc32)cc1 (stereo not drawn) | 5% (active)
Cc1ccc(CNC(=O)C(C)n2nc(C)c3sc4ccccc4c3c2=O)cc1 (stereo not drawn) | 105%
CCC(C)(C)C(=O)Nc1nnc(COC)s1 | 122%
CCn1c(=O)c2sccc2n2c(CCCC(=O)N3CCN(c4ccc(OC)cc4)CC3)nnc12 | 96%
CN(Cc1ccccc1)S(=O)(=O)c1ccc(F)c(C(=O)Nc2ccccc2C(F)(F)F)c1 | -6% (active)
COc1cc(NC(=O)Cc2c(C(=O)O)c(C)cn2C)cc(OC)c1 | 99%
Cc1ccc(N(CC(=O)Nc2ccc(Cl)cc2)S(=O)(=O)c2cccc3nonc23)cc1 | 125%
COC(=O)c1c(NC(=O)CS(=O)(=O)c2ccc(C)cc2)sc2c1CCCCC2 | 67%
COC(=O)c1ccc([C@H]2Nc3ccc(S(=O)(=O)Nc4ccc(F)cc4)cc3[C@H]3C=CC[C@H]32)cc1 | 69%
COc1ccccc1NC(=O)Cn1nc2c3cc(F)ccc3n(Cc3cccc(C)c3)cc-2c1=O | -4% (active)
Cc1ccc(C)c(S(=O)(=O)NCC(c2ccc(N(C)C)cc2)N2CCOCC2)c1 (stereo not drawn) | 73%
Cc1cc(-c2ccc(C)c(S(=O)(=O)Nc3ccccn3)c2)on1 | 73%
Cc1cccn2c(=O)cc(CSc3nnc(NC(=O)COc4ccc(F)cc4)s3)nc12 | -4% (active)
CC(C)c1ccc(-c2nc(C(N)=O)c3c(n2)n(-c2ccc4c(c2)OCO4)c(=O)n3C)cc1 | 60%
Cc1cccc(C(=O)Nc2nnc(S(=O)(=O)N3c4ccccc4CC3C)s2)c1 (stereo not drawn) | 21%
Cc1ccc(C)c(NC(=O)Cn2c(=O)n(Cc3ccco3)c(=O)c3oc4ccccc4c32)c1 | 87%
COc1cccc(NC(=O)C2CCCN(c3ncnc4onc(C)c34)C2)c1 (stereo not drawn) | 72%

Structure (SMILES) | survival
CCOc1ccc(-c2cnc(NCc3cccc(Cl)c3)n2C)cc1 | 52%
O=c1c2cc3c(nc2ncn1Cc1ccc(Cl)cc1)CCCC3 | 76%
Cc1ccc(Cl)cc1NC(=O)Nc1nnc(N(C)Cc2ccccc2)s1 | 93%
Cc1ccc(C(=O)Nc2ccccc2)cc1S(=O)(=O)Nc1ccccc1 | 70%
O=C(Nc1ccc2nc(SCC(=O)N3CCCC3)sc2c1)c1ccc(F)cc1 | 87%
CCCC(=O)Nc1cc(-c2nnc3c4ccccc4c(C)nn23)ccc1C | 72%
CCOc1ccccc1NC(=O)C(CC)n1c(C(=O)OC)cc2occc21 (stereo not drawn) | 0% (active)
CCc1ccc(-c2nc3cc(NC(=O)c4cc5ccccc5cc4OC)ccc3o2)cc1 | 14% (active)
Cn1nnc2c(NCc3ccccc3)ncnc21 | 0% (active)
CC1CCN(C(=O)c2c(NC(=O)c3ccccc3F)sc3c2CCC(C(C)(C)C)C3)CC1 (stereo not drawn) | -2% (active)
CCOC(=O)c1cnc2c(ccc3ccccc32)c1Nc1ccccc1O | 74%
O=C1c2ccccc2-c2onc3c(Br)cc(NC4CCCCC4)c1c23 | 86%
CCc1ccc(O)c(C(=O)c2cnc3cc(-c4ccc(C)cc4)nn3c2)c1 | 66%
Cc1cccc(-c2nc(CCNC(=O)Cc3ccccc3)cs2)c1 | -1% (active)
CCC(=O)N1CCN(c2ccc(NC(=O)c3ccccc3)cc2)CC1 | 99%
CCCN(Cc1cccs1)C(=O)Nc1ccc(Br)cc1F | 76%
O=C(Nc1ccc(F)cc1)c1ccc(CN2CC(=O)N3CCCCC3C2=O)cc1 (stereo not drawn) | -6% (active)
Cc1ccccc1C(=O)Nc1ccc2c(c1)CCCN2C(=O)c1cccs1 | 77%
Cc1ccc(C(=O)Nc2cccc(C(=O)OCc3cc(=O)n4nc(C5CC5)sc4n3)c2)cc1 | 55%
COC(=O)c1ccc(-n2nnc(-c3nsc(NC(=O)c4ccc(Cl)cc4)n3)c2C)cc1 | 79%
COc1ccc2nc3oc(C(=O)Nc4cccc(C(F)(F)F)c4)cc3cc2c1 | 66%
CCOc1cc(CNC(=O)C2COc3ccccc3C2)cc(OCC)c1OCC (stereo not drawn) | 73%

Structure (SMILES) | survival
Oc1c(C(c2ccccc2)N2CCOCC2)sc2nc(-c3ccco3)nn12 (stereo not drawn) | 88%
COC(=O)C(C)n1cnc2sc3c(c2c1=O)CCCC3 (stereo not drawn) | 102%
COc1ccc(S(=O)(=O)c2c(Nc3ccc(C)cc3)sc(C(=O)c3ccc4c(c3)OCO4)c2N)cc1 | 143%
CC(C)CCNC(=O)c1cc2cc(S(=O)(=O)N3CCCCC3)ccc2n1C | 74%
Cc1ccc(CNC(=O)c2c(Nc3ccccc3C)sc(C(=O)c3ccc(F)cc3)c2N)cc1 | -3% (active)
COc1ccccc1C(=O)Nc1ccc(OCc2cc(=O)n3ccc(C)cc3n2)cc1 | 85%
CC1(C)NC(=O)N(CC(O)CN2C(=O)NC(C)(C)C2=O)C1=O | 117%
CCOC(=O)c1c(SCC(=O)Nc2nc3ccc(C)cc3s2)nc(=O)[nH]c1C | 81%
COc1ccc(Cn2c(CNC(=O)Cc3cccc([N+](=O)[O-])c3)nc3cccnc32)cc1 | -6% (active)
Cc1ccc(C)c(NC(=O)c2nc(S(=O)(=O)Cc3ccc(F)cc3)ncc2Cl)c1 | 109%
COc1ccc(O)c(-c2cn[nH]c2-c2cccs2)c1 | 105%
COc1ccc(-c2csc3ncnc(Nc4cccc(F)c4)c23)cc1 | -3% (active)
CCOCN(C(=O)Cn1c(COC)nc2ccccc21)c1c(C)cccc1CC | 111%
O=C(CSc1nc(=O)n(Cc2ccco2)c2c1CCC2)Nc1ccccc1C(F)(F)F | 138%
Cc1cc(C)cc(NS(=O)(=O)c2ccc3[nH]cc(C(=O)N(C)Cc4ccccc4)c(=O)c3c2)c1 | 111%
Cc1ccc(CCNC(=O)c2cc3c(s2)-c2ccccc2OC3)cc1 | 95%
CCn1c2ccccc2c2cc(CN3CCN(Cc4ccccc4C)CC3)ccc21 | -1% (active)
CCn1nnc2cc(C(=O)Nc3cccc(Cl)c3)ccc21 | 87%
Cc1cccc(N2CCN(C(=O)Cc3c(C(=O)O)c(C)cn3C)CC2)c1C | 70%
Cc1ccc(-c2nnc(NC3CCCC3)s2)cc1 | 126%
CCCCn1c(=O)c2oc3ccccc3c2n(Cc2ccc(OC)cc2)c1=O | 115%
COc1nnc(-c2ccc(N3CCCCC3)c(NC(=O)c3ccccc3)c2)c2ccccc12 | -6% (active)
